Test results: PubChem BioAssay AID1508600 (Functional Genomics Laboratory (NCATS/FGL), 2020)
Out of some 53,000 sequences screened, about 3,700 (7%) were called active.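 The calls were made as follows: active = gene knockdowns whose robust z-score for IL-1 alpha signal is at least 2 or at most -2, so actives lie on both sides; inactive = the rest.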 Shown is part of a subset that was picked to be rich in actives.

Experiment: Components of the Cytosolic LPS Sensing Pathway: Gene Identification via Genome-wide siRNA Screen;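 also: robust z of the log signal after scaling to non-targeting control siRNA wells of the plate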
Conditions: RAW264.7 macrophages, IL-1a HTRF, actives lie on both sides, screened at 100 nM (by protocol), cells primed 5 h with Pam3CSK4 first
Summary of the method: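 RAW264.7 mouse macrophages reverse-transfected with single siRNAs (100 nM final) for 48h, primed with Pam3CSK4 for 5 hours, then transfected with LipidA for 24 hour. Supernatant IL-1a read by HTRF; values normalized to negative-control median, log-transformed robust z-scores.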
With GGAGGUUACCUUCUACAGCTT against Cxcr2 the z-score was 0.694 (inactive). In the case of GCUCAACCUAACUUUGUGGTT against Ccdc3, the z-score is reported as 0.421 (inactive). In the case of CGUAGAAGAGUACAUGAUUTT against Pdcd10, the z-score is reported as -0.526 (inactive). With GGAGCUACUGUACCUUGCUTT against Ncapg2 the z-score was -1.29 (inactive). In the case of “GGAAAUCACGACCAUGGCGTT against Gtf2b”, the z-score is reported as 0.0198 (inactive). In the case of GGCGAAAGUAAGACAAAGUTT against Ric8a, the z-score is reported as 0.708 (inactive). For CGUGGCUAGGUUAUUUAAATT against Htr1d, the z-score was 1.01 (inactive). With GGAAAUGUUUACCUGCCAUTT against Zfp512 the z-score was 2.32 (active). In the case of GGCUGAACUGAUCCUGUACTT against Kcnh3, the z-score is reported as -2.22 (active). With GGUCGACAGACUCUUGCAUTT against Mylk3 the z-score was -0.982 (inactive). In the case of GGACCUGCCAAAAGUUGUGTT against Uqcrc1, the z-score is reported as -1.16 (inactive). For GGACAACAUUGACAAGUUCTT against Clcn7, the z-score was 1.36 (inactive). In the case of CCCAUGCUAUCAAUCAUUUTT against Olfr308, the z-score is reported as 2.51 (active). In the case of GGAAUUCCUUCGUUUCCUUTT against Usp2, the z-score is reported as 1.64 (inactive). For GCAUCGCAUUUAAAUAGAATT against 4833408A19Rik, the z-score was 0.965 (inactive). For GGUUCACAGAAAUGGAUGATT against Zfp507, the z-score was -2.91 (active). In the case of GCAACACCUUAUGUUUCAUTT against Cab39, the z-score is reported as 1.68 (inactive). With GGAUUAUGGUCUCAUUGUCTT against Exd2 the z-score was 0.0549 (inactive). With GGCUGUUGAACAGGUUAUCTT against Mis12 the z-score was 0.645 (inactive). With CGGUAAUCAUUGCUGUUCUTT against H2-K1 the z-score was 1.05 (inactive). With GCAAAGCCUUACCAUGUAATT against Ighg the z-score was 1.33 (inactive). In the case of GGAAGACGAAGAGUUUGGATT against Aqp5, the z-score is reported as 2.37 (active). In the case of CCCGGAUGAUGGAGAUAUUTT against Mnd1, the z-score is reported as -1 (inactive). For “GGUUUGUGGAUGACAACGGTT against Mtf1”, the z-score was 0.216 (inactive). With GCUAAGUACGUUCAUGGCATT against Gba the z-score was 0.571 (inactive). For GGUGAUAAAGUCAUUCCACTT against Adh1, the z-score was 0.759 (inactive). With GCACAAUGACGCACUUACCTT against Pik3r2 the z-score was 0.693 (inactive). With “GCUCUGUUCACCUACCCGATT against Anapc16” the z-score was 0.264 (inactive). In the case of GGCCAAUGCACUGUGUUACTT against Tinag, the z-score is reported as 1.25 (inactive).
